# From PubChem BioAssay
# MITF TRPM1 HTS: increases MITF-driven TRPM1 promoter luciferase signal; activation, % at 12.5 µM; 300,000 compounds, 0.75% hits; AID 588334; SK-MEL-5 TRPM1-promoter luciferase, 24 h; % of positive control, neutral wells = 0;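 active = mean activation of at least 80% with every replicate also reaching 80%; inconclusive = mean reaches 80% but some replicate falls short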
# esBAF inh: SWI/SNF esBAF complex inhibition; mouse ES cells, Bmi1-luciferase knock-in reporter, 24 h; 100% = twice the neutral-well signal; reporter increase, % at 12.5 µM; 350,000 compounds, 2% hits; AID 602393; in the data active = activation above about 40%; inconclusive = no clear call, values can overlap the other calls;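 also: a rise in the Bmi1 reporter signal indicates esBAF inhibition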
# HSF1 inh: HSF1 inhibition; NIH3T3-HGL HSE-luciferase, MG132-induced, luminescence 8 h; active compounds read low; AID 2098; 300,000 compounds, 0.77% hits; activity change, negative = inhibition, % at 7.5 µM (by protocol);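 active = more than half of replicate wells show activity change below -50%, luminescence cut by over half; inconclusive = some wells, but at most half, below -50%; inactive = no replicate well below -50%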;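 also: luciferase reports HSF-1 transcriptional activity via heat shock element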
# Wnt bcat act: activates Wnt/beta-catenin signaling in a reporter cell assay. activator, plate reader. activation, % at 9.35 µM. 300,000 compounds, 1.2% hits; in the data active = activation above about 30%, passing the limit was not always enough; inconclusive = no clear call, values can overlap the other calls
# HSF-1 act: increases HSF-1 driven luciferase reporter signal; activation, % at 9 µM; AID 504408; NIH3T3-HGL HSF-1 luciferase reporter, MG132, 8 h; 100% = twice DMSO control signal; 300,000 compounds, 1.7% hits;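 active = mean replicate activation of at least 50% with a set share of replicates each reaching 50%; inconclusive = only one of those two conditions met; inactive = mean below 50% and too few replicates reaching it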
# Hits are given with their value; i = inactive; ? = inconclusive; nt = no result shown. Shown are actives, neighbours in structure and some others; about 3.9% of the full set was active somewhere.
SMILES,MITF TRPM1 HTS,esBAF inh,HSF1 inh,Wnt bcat act,HSF-1 act
OC(c1ccc(F)cc1)c1nc(-c2cc3ccccc3o2)cs1 (configuration not stated),nt,70,nt,i,nt
CCOc1ccccc1NC(=O)Nc1ccc2c(c1)CCC2,i,48,i,i,i
COc1ccc2cc(C(=O)NCc3ccccc3)[nH]c2c1,i,i,i,i,i
N#C[C@@H]1[C@@H](c2ccc(-c3cccc(F)c3)cc2)[C@H](CO)N1C(=O)NC1CCCC1,nt,i,nt,nt,nt
CSc1ccccc1OCc1cc(C(=O)N(C)Cc2nonc2C)no1,150,65,i,i,i
Cc1cccc(-n2c(C)nc3cc(C(=O)N4CCOCC4)ccc32)c1,i,i,i,i,i
COc1ccccc1-c1noc(-c2ccncc2)n1,i,46,i,i,i
C[C@@H]1CN([C@@H](C)CO)C(=O)Cc2cc(NS(=O)(=O)c3ccc(F)cc3)ccc2O[C@H]1CN(C)C(=O)Nc1ccc(C(F)(F)F)cc1,nt,i,nt,nt,nt
O=C(NCc1ccccn1)c1cc(-c2ccccc2)nc2ccccc12,i,nt,i,i,i
Cc1cccc(C(c2c(C)nn(-c3ccccc3)c2N)c2c(C)nn(-c3ccccc3)c2N)c1,i,nt,i,i,82.8
O=C(Nc1ccon1)c1ccc(Br)s1,i,i,i,i,i
Cc1noc(C)c1S(=O)(=O)Nc1ccc2c(c1)C(=O)N([C@H](C)CO)C[C@@H](C)[C@H](CN(C)Cc1ccncc1)O2,nt,i,nt,nt,nt
Cc1nc(-c2ccc(NC(=O)Cc3ccccc3)cc2)cs1,i,48.6,i,i,57.5
Cc1cc(OCC(=O)O/N=C(\N)c2ccccc2)ccc1Br,i,nt,i,i,i
CCCC1c2ccc(C)n2CCN1C(=O)Nc1ccc(F)cc1 (configuration not stated),i,i,-65.9,nt,i
Cc1c(C(=O)OCC(=O)NCC2CCCO2)cccc1[N+](=O)[O-] (configuration not stated),i,i,i,37,i
CC1=C(/C=C/C(=O)O)C(C)(C)CCC1,nt,i,i,i,65
COC(=O)c1ccc(NC(=O)CSc2nc3ccccc3c(=O)[nH]2)cc1,i,i,i,i,i
C=CCn1c(SCc2ccccc2)nc2scc(-c3ccc(C)o3)c2c1=O,i,i,i,nt,i
COc1ccc(OC)c(-n2nnnc2SCC(=O)NCc2ccc3c(c2)OCO3)c1,i,i,-72,nt,i
COc1ccc(/C=C/C(=O)OC(C)C(=O)c2ccccc2)cc1OC (configuration not stated),i,i,i,i,i
COc1ccc(Cl)cc1NC(=O)C[n+]1ccccc1,i,i,i,i,i
c1ccc2sc(Sc3ncnc4sccc34)nc2c1,i,nt,i,i,328.9
O=C(Cc1ccncc1)NCC[C@@H]1CC[C@H](NS(=O)(=O)c2ccccc2Cl)[C@H](CO)O1,nt,i,nt,nt,nt
COc1ccc(C(=O)Nn2c(SCC(=O)c3ccccc3)nc3ccccc3c2=O)cc1,nt,nt,-59,nt,i
SMILES,MITF TRPM1 HTS,esBAF inh,HSF1 inh,Wnt bcat act,HSF-1 act
O=C1c2ccccc2C(=O)N1CCCCSc1nnnn1-c1ccccc1,i,i,i,nt,53
C[C@@H]1CN([C@H](C)CO)C(=O)c2cccc(NC(=O)Nc3ccc(C(F)(F)F)cc3)c2O[C@H]1CN(C)S(=O)(=O)c1ccc(F)cc1,nt,i,nt,nt,nt
CCOc1ccccc1OCCn1nc2ccccc2n1,nt,i,i,i,i
C/C=C/c1ccc2c(c1)O[C@H](CN(C)Cc1cccnc1)[C@H](C)CN([C@@H](C)CO)S2(=O)=O,nt,i,nt,nt,nt
C(=N\Nc1nc2ccccc2[nH]1)/c1ccc2c(c1)OCO2,116,nt,i,i,492
C[C@H]1CN([C@@H](C)CO)C(=O)Cc2cc(NC(=O)NC3CCCCC3)ccc2O[C@H]1CN(C)C(=O)Nc1ccc(F)cc1,nt,i,nt,nt,nt
Cc1cc(Cl)c2oc(C(=O)N(C)Cc3ccon3)c(C)c2c1,i,71,i,i,?
Cn1c(/C(C#N)=C(\O)c2ccc([N+](=O)[O-])s2)nc2ccccc21,i,i,i,i,i
O=C(Nc1ccc(Cl)c(Cl)c1)OCc1cccnc1,86,53,i,i,i
CCCN1CCN(CCCNC(=O)c2ccc3nc(N4CCCCC4)sc3c2)CC1,i,77,i,i,i
C=CCn1c(=O)c2ccccc2n2c(SCC(=O)Nc3sc(C(=O)N(CC)CC)c(C)c3C(=O)OCC)nnc12,i,nt,i,i,i
COc1ccc(-c2[nH]ncc2CN2CCN(C(=O)c3ccco3)CC2)cc1F,i,i,i,i,i
Cc1c(C(=O)Nc2ccc(Oc3ccccc3)cc2)sc2nc3n(c(=O)c12)CCC3,i,i,i,nt,i
CCOc1ccc(N2CSC(=S)N(c3ccc(OCC)cc3)C2)cc1,nt,i,-65,i,i
O=C(Nc1ccc(Br)cc1)C1Cc2ccccc2O/C1=N\O (configuration not stated),i,55,i,i,i
COc1ccc(C(=O)CC(=O)c2ccccc2O)cc1,i,i,i,i,i
CO[C@@H]1CN(C)C(=O)c2cc(NS(=O)(=O)c3ccccc3)ccc2OC[C@@H](C)N(C)C[C@@H]1C,nt,i,nt,nt,nt
Cc1ccc(CNc2ccc([N+](=O)[O-])cc2C(N)=O)cc1,106,54,nt,i,nt
N/C(=N\OC(=O)CCc1ccccc1)c1ccc(Br)cc1,i,i,i,i,i
CCCCOc1ccc(C(=O)N=c2sccn2C)cc1OC,?,57,i,37,i
COc1cc2c(cc1NC(=O)C(C)OC(=O)C1CC(=O)N(Cc3ccco3)C1)oc1ccccc12 (configuration not stated),i,i,i,nt,74
N#CCc1c(C#N)c(N)nc(N2CCN(S(=O)(=O)c3ccccc3F)CC2)c1C#N,i,nt,i,i,172.9
COc1ccc(N=Nc2ccc(N)nc2N)cc1,i,i,i,41,i
CC(C)Cc1ccc(C#N)c(SCC(N)=O)n1,i,i,-59,i,i
CCC(=O)N[C@H]1CC[C@H](CCNS(=O)(=O)c2ccc(Cl)cc2)O[C@@H]1CO,nt,i,nt,nt,nt
COc1ccc(/C=N/NC(=O)c2cccs2)c2ccccc12,i,56,i,i,i
CCCNC(=O)NC[C@@H]1[C@H](c2ccc(C3=CCCC3)cc2)[C@H](CO)N1C(=O)CC,nt,i,nt,nt,nt
CCN(CC)c1ccc2cc(C(=O)c3cccs3)c(=O)oc2c1,nt,72,nt,i,nt
COc1ccc(CC(=O)Nc2cccc(-c3cn4ccccc4n3)c2)cc1,i,nt,i,i,i
